BAZ2B block = inhibitors of human BAZ2B bromodomain; Potency, µM (titrated, usually from 114 µM), for the others: top-dose activity change, negative = inhibition, usual class: inhibitors; hit rate 4.4% among 360,000; AlphaScreen BAZ2B-H3K14Ac peptide displacement; AID 504333; also: potency is read from the fitted curve at half-maximal effect; % is scaled to controls: 0 for no effect and ±100 for the full control effect; nearly all actives have a fitted effect of over 60% in size
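AlphaScreen luminescence quantifies BAZ2B engagement of H3K14Ac peptide; the protein and biotinylated peptide are both at 50 nM final, buffer PBS pH 7.4 with 0.01% Tween-20, all steps at room temperature.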
G9a block = blocks human histone lysine methyltransferase G9a. AID 504332. G9a H3K9 monomethylation, AlphaScreen, 2 h. Potency, µM (titrated, usually from 102 µM), without a hit: at the highest dose activity, negative = inhibition, most hits filed as inhibitors. Q96KQ7. hit rate 8.8% among 350,000; also: potency is read from the fitted curve at half-maximal effect; % is scaled to controls: 0 for no effect and ±100 for the full control effect; nearly all actives have a fitted effect of over 75% in size
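Compounds were preincubated with 20 nM G9a for 15 min, after which biotinylated H3K9 peptide (500 nM) and SAM (20 uM) started a 2 h room-temperature reaction. Monomethylated product was quantified by antibody-based AlphaScreen chemiluminescence.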
JMJD2A Tudor inh = JMJD2A Tudor domain (human) inhibition. hit rate 4.4% among 390,000. Potency, µM (top dose mostly 114 µM), for inactives: at the highest dose activity change, negative = inhibition, hits mostly inhibitors. AID 504339. O75164. AlphaScreen JMJD2A-Tudor / H3K4me3 peptide binding; also: potency is read from the fitted curve at half-maximal effect; % is scaled to controls: 0 for no effect and ±100 for the full control effect; nearly all actives have a fitted effect of over 50% in size
L3MBTL1 block = inhibitors of human L3MBTL1; Potency, µM (series often up to 57.1 µM), for inactives: top-dose activity, negative = inhibition, usual class: inhibitors; hit rate 0.66% among 230,000; AlphaScreen L3MBTL1–H3K9me1 peptide binding; Q9Y468; AID 485360; also: potency is read from the fitted curve at half-maximal effect; % is scaled to controls: 0 for no effect and ±100 for the full control effect; nearly all actives have a fitted effect of over 60% in size
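L3MBTL1 50 nM + b-AHA-H3(1-15)K9me1 75 nM, 30 min RT; compound added, 30 min RT; streptavidin donor/Ni-chelate acceptor beads 10 ug/mL each final, 30 min RT dark; AlphaScreen read.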
HP1b binding inh = blocks HP1-beta chromodomain binding to methylated histone tails | AlphaScreen HP1-beta / biotin-H3K9me3 peptide binding | Potency, µM (series often up to 114 µM), for inactives: top-dose activity change, negative = inhibition, most hits filed as inhibitors | hit rate 0.56% among 390,000; also: potency is read from the fitted curve at half-maximal effect; nearly all actives have a fitted effect of over 70% in size
Target sequence (P83916 whole entry, looked up): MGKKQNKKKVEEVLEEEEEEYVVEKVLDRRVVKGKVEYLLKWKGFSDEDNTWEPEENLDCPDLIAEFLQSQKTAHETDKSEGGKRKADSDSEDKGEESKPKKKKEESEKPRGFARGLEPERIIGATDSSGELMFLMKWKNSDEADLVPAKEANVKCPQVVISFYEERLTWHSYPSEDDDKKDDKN
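HP1-beta protein (50 nM final) preincubated 30 min at room temperature with biotinylated H3(1-18)K9me3 peptide (50 nM) in PBS pH 7.4, 0.01% Tween-20, then compound added for 30 min. AlphaScreen streptavidin donor/nickel chelate acceptor beads (10 ug/mL final), 30 min dark, luminescence read.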
PI5P4K alpha inh = inhibitors of human PI5P4K alpha; P48426; PI5P4Kalpha enzyme, ADP-Glo luminescence, 60 min; hits give low values; max response, %; hit rate 1.2% among 330,000; active = max response of -50% or lower; inconclusive = between -30% and -50%; inactive = -30% or higher; also: value at the top dose of about 77 µM; % is scaled to controls: 0 for no effect and ±100 for the full control effect
Target sequence (P48426 whole entry, looked up): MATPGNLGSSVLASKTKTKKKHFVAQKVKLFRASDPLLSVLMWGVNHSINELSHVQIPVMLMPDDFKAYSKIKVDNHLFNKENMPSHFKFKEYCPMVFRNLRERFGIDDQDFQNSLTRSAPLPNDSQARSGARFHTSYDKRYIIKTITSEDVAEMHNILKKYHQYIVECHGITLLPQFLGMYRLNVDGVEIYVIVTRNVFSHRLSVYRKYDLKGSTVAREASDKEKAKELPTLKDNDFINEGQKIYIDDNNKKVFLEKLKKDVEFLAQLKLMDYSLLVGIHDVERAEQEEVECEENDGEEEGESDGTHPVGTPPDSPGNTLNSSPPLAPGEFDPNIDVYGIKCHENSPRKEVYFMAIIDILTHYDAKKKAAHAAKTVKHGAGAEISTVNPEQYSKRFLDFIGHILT
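Quantitative HTS of the MLSMR library against PI5P4Kalpha with substrate. ATP added last at 5 microM final; room temperature, 60 minutes. Remaining ATP depleted, ADP converted and read as luminescence.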
* hit, by the source's call; ? = inconclusive; / = not tested or not shown; [ ] = remark or other dose. Most compounds without a hit are left out; they make up all but 11% or so of the library. Unless noted, calls follow the shape of the dose curve; as a rule, active = well fitted inhibition curve with a large enough effect; inconclusive = small, poorly fitted or top-dose-only effect; inactive = no such curve, though single readings can be large or run the other way.

SMILES	BAZ2B block	G9a block	JMJD2A Tudor inh	L3MBTL1 block	HP1b binding inh	PI5P4K alpha inh
CCCCn1c2ccc(F)cc2c2nnc(SCCN3CCOCC3)nc21	-6%	40µM*	-18%	/	26%	-14
COc1ccc(-n2nc(C(=O)N(C)c3cc(C)ccc3C)c3c4ccccc4n(C)c3c2=O)cc1Cl	/	2%[59 µM]	-26%	/	7%	/
Cc1ccc(C(=O)NC(c2ccccc2)C(Cl)Cl)cc1 (stereo unspecified)	-1%	50µM*	5%	8%	46%	2
COc1ccc(S(=O)(=O)n2oc(=O)cc2-c2ccccc2)cc1	56µM*	40µM*	-15%	/	13%	-1
COCCn1c(C)cc(O)c(C(c2ccccc2)N2CCC(C)CC2)c1=O (stereo unspecified)	1%	-22%[59 µM]	-24%	/	7%[57 µM]	/
O=[N+]([O-])c1ccccc1Sc1nccn1Cc1ccccc1	?	50µM*	?	-5%	0%	8
Cc1sc(NC(=O)CN2CCCC2)nc1-c1ccc2c(c1)CCN2C(=O)c1cccc(F)c1	?	?	?	/	-10%	-13
O=C(CSc1nc(O)cc(=O)[nH]1)N1c2ccccc2Sc2ccccc21	-29%	?	-31%	-14%	33%	1
COCCN(C(=O)c1ccc(C#N)cc1)c1c(N)n(Cc2ccccc2)c(=O)[nH]c1=O	5%	-5%[12.7 µM]	1%	2%	53%	3
Cc1ccc(S(=O)(=O)n2c(N)nc3ccccc32)cc1	-27%	50µM*	-19%	1%	12%	6
CCOC(=O)C1CCCN(C2=NC(=O)/C(=C/c3ccc(N(C)C)cc3)S2)C1 (stereo unspecified)	45µM*	40µM*	-26%	/	35%	6
COc1ccc(NC(=S)NCC(c2ccco2)N2CCCC2)cc1 (stereo unspecified)	-26%	10%[59 µM]	4%	/	14%	-7
CC(=O)Nc1ccc(NC(=O)CSc2ccc(-c3sc(C)nc3C)nn2)cc1	-11%	12%	5%	/	28%	-8
CN1CCN(C(CNC(=O)C(=O)Nc2ccccc2)c2ccc3c(c2)OCO3)CC1 (stereo unspecified)	0%	11%[59 µM]	-15%	/	19%[57 µM]	/
CCOc1cc(/C=C2/NC(=O)NC2=O)cc(Br)c1OCc1ccc(C(=O)O)cc1	71µM*	45µM*	?	/	?	?
COc1ccc(-c2nnc3sc(CCN4C(=O)c5ccccc5C4=O)nn23)cc1	9%	45µM*	-18%	-5%	-8%	-29
Cc1c(C(=O)O)sc2nc(CSc3ncc(C(F)(F)F)cc3Cl)[nH]c(=O)c12	50µM*	8%[59 µM]	50µM*	?	?	?
COc1ccc(C#Cc2c(-c3ccccc3)n(C)c3ccccc23)cc1	/	/	30%	24%	178%	1
Cc1c(P(=S)(c2ccccc2)c2ccccc2)c2ccccc2n1C/C=C/c1ccccc1	/	/	-2%	/	/	/
COc1ccc(-n2nnnc2C2CCN(S(=O)(=O)c3cccc(Cl)c3C)CC2)cc1	1%	8%[59 µM]	-6%	/	46%	/
O=C(Nc1ccccc1)N1CCC2(CC1)CCN(S(=O)(=O)c1ccccc1)CC2	/	5%[12.7 µM]	/	/	/	/
CCOc1cc(CNC(=O)C2COc3ccccc3C2)cc(OCC)c1OCC (stereo unspecified)	-1%	0%[59 µM]	-10%	/	21%[57 µM]	/
Cc1ccccc1Cn1cnc2c([N+](=O)[O-])c(C)c(C)cc21	?	35%[59 µM]	-29%	-3%	13%	-1
COc1ccc(Br)cc1CN1CCSCC1	?	45µM*	3.5µM*	1%	56µM*	6
O=C1c2ccccc2C(Nc2ccc3c(c2)OCCO3)N1c1ccc(Cl)cn1 (stereo unspecified)	40µM*	45µM*	?	/	?	-2
SMILES	BAZ2B block	G9a block	JMJD2A Tudor inh	L3MBTL1 block	HP1b binding inh	PI5P4K alpha inh
COCCNC(=S)NNc1ccccc1[N+](=O)[O-]	50µM*	?	?	/	?	?
O=C(Nc1cc2c(cc1C(=O)c1ccc(Br)cc1)OCCO2)c1ccc(Cl)cc1	2%	17%[59 µM]	-10%	/	31%	/
COc1ccccc1CN1CCCC2(CCN(C(=O)c3ccncc3)CC2)C1	/	4%[12.7 µM]	/	/	/	/
COc1ccc(Cl)cc1NC(=S)NCCc1ccc(F)cc1	-27%	2%	-4%	/	43%	2
CS(=O)(=O)N1CCN(c2ccccc2NC(=O)c2ccc([N+](=O)[O-])o2)CC1	-9%	-3%	3.2µM*	1%	?	?
O=C(NCCc1ccccc1)C(=O)NCC(c1ccc2c(c1)OCO2)N1CCOCC1 (stereo unspecified)	12%	17%[59 µM]	-2%	/	27%[57 µM]	/
Cc1ccccc1OCCn1c(=S)[nH]c2ccccc21	-31%	40µM*	-31%	-6%	29%	2
CCOC(=O)CSc1c(-c2cccs2)[nH]c2ccccc12	0%	13%	-15%	-3%	27%	4
Cc1ccc(S(=O)(=O)N2CCN(C(=O)CSc3nnc(C)c(=O)[nH]3)CC2)cc1	2%	56µM*	-20%	-12%	46%	2
O=C(NC(=S)N1CCc2ccccc21)c1ccccc1Cl	-24%	1%	-23%	/	-1%	-7
O=C(NC(=S)NNC(=O)c1ccccc1O)c1ccc(F)cc1	?	4%	56µM*	-30%	9%	3
COc1ccccc1NS(=O)(=O)c1cc(NC(=O)c2cc[n+]([O-])cc2)ccc1N1CCCC1	/	?	63µM*	6%	?	-25
COc1ccc(Cl)c2sc(N(CCN(C)C)C(=O)c3ccc4c(c3)OCCO4)nc12	?	50µM*	?	-1%	-30%	3
Cc1cc(/C=C2/NC(=O)NC2=O)c(C)n1-c1ccc(N2CCOCC2)cc1	?	45µM*	?	-6%	?	1
Cc1cccc2sc(N(Cc3cccnc3)C(=O)C3CCCCC3)nc12	12%	-4%[59 µM]	8%	/	61%	/
O=C(O)c1cccc(Nc2cc(Cl)c3nonc3c2[N+](=O)[O-])c1	-17%	32µM*	-11%	15%	39%	-26
CC(=O)N1CCCC1c1nc2ccccc2n1Cc1cccc(Cl)c1 (stereo unspecified)	-14%	-28%[59 µM]	4%	/	36%	/
COC(=O)[C@@]1(Cc2ccc(OC)cc2)[C@H]2c3cc(C(=O)N4CCCC4)n(CCN4CCOCC4)c3C[C@H]2CN1C(=O)c1ccccc1	/	/	/	/	/	9
COc1ccccc1C(=O)NCc1nnnn1-c1ccc(C)c(C)c1	8%	15%[59 µM]	-10%	/	19%[57 µM]	/
C=CCc1ccccc1OCCSc1nc(-c2cccs2)nc2cc(=O)[nH]n12	-13%	18%[59 µM]	-16%	/	16%	/
CC(Oc1cccc(Cl)c1)C(=O)Nc1ccc(N2CCOCC2)cc1N1CCOCC1 (stereo unspecified)	?	-11%[2.33 µM]	?	-10%	-12%	-3

Screening results (PubChem BioAssay)
